# Experimental data published in PubChem BioAssay (NCATS).
# Inconclusive results are not listed. Values without a mark were called inactive. The source made the active and inactive calls. Calls come from the whole dose curve; as a rule, active = well fitted activation curve with a large enough effect; inconclusive = small, poorly fitted or top-dose-only effect; inactive = flat fitted curve, though single readings scatter.
# Test: Validation screen for small molecules that induce DNA re-replication in MCF 10A normal breast cells (AID 463097); note: nearly all actives have a fitted effect of over 60% in size; for re-replication induction: 0% is about no effect
# Details: MCF 10A cells, DNA re-replication phenotype imaging; series mostly up to 46.1 µM; re-replication induction: at the top concentration
# From the text: NIH Molecular Libraries Probe Production Network [MLPCN]
# NIH Chemical Genomics Center [NCGC]
# Assay Provider: Melvin DePamphilis, NICHD, NIH
# Eukaryotic cells normally restrict genome duplication to once per cell division. When this process is aberrant, DNA re-replication occurs when cells reinitiate DNA replication before the first round of replication is complete. DNA re-replication induces the DNA damage response, arrests cell proliferation, and triggers apoptosis. The cell cycle components cyclin A, Cdt-1, Cdc6 and geminin are critical regulators of this process and their misregulation results in DNA re-replication in normal and cancer cells. To identify compounds that induce re-replication in normal cells, an image-based assay was used to measure DNA content of nuclei, as detected by the fluorescent DNA binding dye, Hoechst. Cell nuclei were imaged by a fluorescence scanning plate imager and compounds that induce DNA re-replication were identified by the increase of nuclei with elevated fluorescence intensity.
# For screening, 250 cells in 5 uL/well were dispensed into black clear 1536-well plates (Aurora) using a solenoid-based dispenser. Following transfer of 23 nL compound or DMSO vehicle by a pin tool, the plates were incubated 48 hr at 37 C and 5% CO2. After addition of 1 uL/well Hoescht stain, the plates were incubated 40 min at 37 C, 5% CO2 and total intensity of fluorescent objects (nuclei) were enumerated by an Acumen Explorer Ex3 (TTP LabTech) fluorescence scanning plate imager (405 nm excitation, 500-530 nm emission).
# Keywords: NIH Roadmap, MLPCN, MLI, MLSMR, qHTS, NCGC, DNA replication, cancer
# Potency is the fitted concentration of half-maximal effect.
Structure (SMILES),re-replication induction,Potency
CN(C)C(=O)Oc1ccc[n+](C)c1,-4.15%,–
CN(C)CCN(Cc1cccs1)c1ccccn1,1.41%,–
CCn1cc(C(=O)O)c(=O)c2cc3c(cc21)OCO3,2.22%,–
Brc1c(NC2=NCCN2)ccc2nccnc12,-1.45%,–
C=CCc1ccccc1OCC(O)CNC(C)C (stereo not given),3.94%,–
CCN(CC)CCOCCOC(=O)C1(c2ccccc2)CCCC1,18.3%,–
O=C(O)CN(CCOCCOCCN(CC(=O)O)CC(=O)O)CC(=O)O,1.62%,–
C[C@H](CS)C(=O)N1CCC[C@H]1C(=O)O,-2.08%,–
CC(=O)Oc1cc(C(C)C)c(OCCN(C)C)cc1C,-1.66%,–
CN(C)CC/C=C1\c2ccccc2COc2ccccc21,4.52%,–
CCc1cccc(N(C)C(N)=Nc2cccc3ccccc23)c1,16.3%,–
Cc1nc2c([nH]1)c(=O)n(C)c(=O)n2Cc1ccco1,5.59%,–
CCCOc1ccccc1-c1nc2n[nH]nc2c(=O)[nH]1,-4.95%,–
CCN(Cc1ccncc1)C(=O)C(CO)c1ccccc1 (stereo not given),-0.208%,–
Cc1nc2ccccn2c(=O)c1CCN1CCC(C(=O)c2ccc(F)cc2)CC1,4.04%,–
NC(Cc1ccc(Cl)cc1)C(=O)O (stereo not given),-1.69%,–
O=C(O)CN(CCN(CC(=O)O)CC(=O)O)CCN(CC(=O)O)CC(=O)O,-0.539%,–
CN(C(=O)CCCOc1ccc2[nH]c(=O)ccc2c1)C1CCCCC1,11.7%,–
OCCN1CCN(CCCN2c3ccccc3C=Cc3ccccc32)CC1,–,inactive
Nc1c2c(nc3ccccc13)CCCC2O (stereo not given),2.42%,–

Structure (SMILES),re-replication induction,Potency
CC(C)COCC(CN(Cc1ccccc1)c1ccccc1)N1CCCC1 (stereo not given),-3.99%,–
COC(=O)[C@@H](N)Cc1ccc(O)c(O)c1,-0.821%,–
CCO/C([O-])=N/c1c[n+](N2CCOCC2)no1,-4.45%,–
C#CCN(C)CCCOc1ccc(Cl)cc1Cl,4.85%,–
CSc1ccc(C(=O)c2[nH]c(=O)[nH]c2C)cc1,4.93%,–
CCN1CCC[C@H]1CNC(=O)c1c(O)c(Cl)cc(Cl)c1OC,-10.4%,–
CC(C)(C)NCC(O)c1cc(O)cc(O)c1 (stereo not given),8.65%,–
CC(C)[N+](C)(CCOC(=O)C1c2ccccc2Oc2ccccc21)C(C)C,-10.2%,–
CCc1c(C)[nH]c2c1C(=O)C(CN1CCOCC1)CC2 (stereo not given),0.641%,–
CN(C)C(=O)Oc1cccc([N+](C)(C)C)c1,-1.29%,–
CO[C@@]1(NC(=O)CSCC#N)C(=O)N2C(C(=O)O)=C(CSc3nnnn3C)CS[C@@H]21,-0.0139%,–
CC(=O)[C@]1(O)Cc2c(O)c3c(c(O)c2[C@@H](O[C@H]2C[C@H](N)[C@H](O)[C@H](C)O2)C1)C(=O)c1ccccc1C3=O,5.44%,–
COCCc1ccc(OCC(O)CNC(C)C)cc1 (stereo not given),4.53%,–
NC(N)=N/N=C/c1c(Cl)cccc1Cl,-1.14%,–
CC(=O)Nc1nnc(S(N)(=O)=O)s1,0.0684%,–
Nc1ncn([C@@H]2O[C@H](CO)[C@@H](O)[C@H]2O)c(=O)n1,–,3.16 µM (active)
COc1ccc(CCN(C)CCCC(C#N)(c2cc(OC)c(OC)c(OC)c2)C(C)C)cc1OC (stereo not given),11.4%,–
CCCC(C(=O)OCCN(CC)CC)(c1ccccc1)c1ccccc1,17.2%,–
C[C@]12C=CC(=O)C=C1CC[C@H]1[C@@H]3C[C@@H](O)[C@](O)(C(=O)CO)[C@@]3(C)C[C@H](O)[C@@]12F,4.15%,–
CCCN(CCC)C(=O)C(CCC(=O)O)NC(=O)c1ccccc1 (stereo not given),-4.62%,–
